Measurements reported in PubChem BioAssay AID1159580 (chemical genetic matrix, 2015).
Among all 5,500 compounds or so, about 2,000 (36%) were called active. About 18% were inconclusive and are not listed. Rule as the data show it: active = normalized growth mostly below about 0.91 (no sharp cut-off); inconclusive = no clear call, values can overlap the other calls; inactive = mostly above about 0.92. The list shows a part of the results.

Test: chemical genetic growth profiling, strain panel (AID 1159580);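 also: tested at 20 µM; growth read once vehicle control cultures reached saturation at 30 °C; 1 = growth at the plate median or of vehicle wells; lower values mean less growth of the strain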
Conditions: growth OD
[1] = S. cerevisiae deletion strains, locus YAL013W, strain DEP1, active compounds read low
[2] = S. cerevisiae deletion strains, locus YBR229C, strain ROT2, active compounds read low
[3] = S. cerevisiae deletion strains, locus YDL101C, strain DUN1, active compounds read low
[4] = S. cerevisiae deletion strains, locus YDR150W, strain NUM1, active compounds read low
[5] = S. cerevisiae deletion strains, locus YEL061C, strain CIN8, active compounds read low
[6] = S. cerevisiae deletion strains, locus YGR078C, strain PAC10, active compounds read low
[7] = S. cerevisiae deletion strains, locus YHR030C, strain SLT2, active compounds read low
[8] = S. cerevisiae deletion strains, locus YJR043C, strain POL32, active compounds read low
[9] = S. cerevisiae deletion strains, locus YJR075W, strain HOC1, active compounds read low
[10] = S. cerevisiae deletion strains, locus YLR039C, strain RIC1, active compounds read low
[11] = S. cerevisiae deletion strains, locus YLR262C, strain YPT6, active compounds read low
[12] = S. cerevisiae deletion strains, locus YMR263W, strain SAP30, active compounds read low
[13] = S. cerevisiae deletion strains, locus YMR307W, strain GAS1, active compounds read low
[14] = S. cerevisiae deletion strains, locus YNL128W, strain TEP1, active compounds read low
[15] = S. cerevisiae deletion strains, locus YNL153C, strain GIM3, active compounds read low
[16] = S. cerevisiae deletion strains, locus YNL322C, strain KRE1, active compounds read low
[17] = S. cerevisiae deletion strains, locus YOL006C, strain TOP1, active compounds read low
[18] = S. cerevisiae deletion strains, locus YPL055C, strain LGE1, active compounds read low
[19] = S. cerevisiae deletion strains, locus YPL241C, strain CIN2, active compounds read low

Measured: normalized growth

CCCCCCC(C)OC(=O)COc1cc(Cl)c(Cl)cc1Cl (stereo unspecified)
inactive: [1] 0.994 | S. cerevisiae deletion strains, locus YBR021W, strain FUR4, active compounds read low 0.985 | [2] 1 | S. cerevisiae deletion strains, locus YCL029C, strain bik1, active compounds read low 0.992 | S. cerevisiae deletion strains, locus YDL035C, strain GPR1, active compounds read low 1 | S. cerevisiae deletion strains, locus YDL074C, strain BRE1, active compounds read low 1 | [3] 1 | S. cerevisiae deletion strains, locus YDL134C, strain PPH21, active compounds read low 1.01 | S. cerevisiae deletion strains, locus YDL185W, strain tfp1, active compounds read low 0.995 | S. cerevisiae deletion strains, locus YDL192W, strain arf1, active compounds read low 0.995 | S. cerevisiae deletion strains, locus YDR101C, strain arx1, active compounds read low 0.993 | [4] 1 | S. cerevisiae deletion strains, locus YDR162C, strain NBP2, active compounds read low 0.964 | S. cerevisiae deletion strains, locus YDR318W, strain mcm21, active compounds read low 0.989 | S. cerevisiae deletion strains, locus YDR388W, active compounds read low 0.992 | S. cerevisiae deletion strains, locus YDR502C, strain sam2, active compounds read low 0.997 | [5] 1 | S. cerevisiae deletion strains, locus YER110C, active compounds read low 0.993 | S. cerevisiae deletion strains, locus YER155C, strain BEM2, active compounds read low 0.984 | S. cerevisiae deletion strains, locus YER167W, strain BCK2, active compounds read low 0.995 | S. cerevisiae deletion strains, locus YGL078C, strain dbp3, active compounds read low 0.985 | S. cerevisiae deletion strains, locus YGL086W, strain mad1, active compounds read low 0.988 | S. cerevisiae deletion strains, locus YGL248W, strain PDE1, active compounds read low 0.993 | [6] 0.995 | S. cerevisiae deletion strains, locus YGR135W, strain pre9, active compounds read low 0.994 | S. cerevisiae deletion strains, locus YGR229C, strain SMI1, active compounds read low 0.952 | S. cerevisiae deletion strains, locus YGR252W, strain gcn5, active compounds read low 0.99 | [7] 0.978 | S. cerevisiae deletion strains, locus YHR079C, strain IRE1 (second series), active compounds read low 0.986 | S. cerevisiae deletion strains, locus YHR094C, strain hxt1, active compounds read low 0.983 | S. cerevisiae deletion strains, locus YHR129C, strain ARP1, active compounds read low 1 | S. cerevisiae deletion strains, locus YHR200W, strain rpn10, active compounds read low 0.987 | S. cerevisiae deletion strains, locus YIL066C, strain RNR3, active compounds read low 0.975 | S. cerevisiae deletion strains, locus YIL073C, strain SPO22, active compounds read low 0.948 | S. cerevisiae deletion strains, locus YIL125W, strain kgd1, active compounds read low 0.988 | S. cerevisiae deletion strains, locus YIR030C, strain dcg1, active compounds read low 0.983 | S. cerevisiae deletion strains, locus YJL095W, strain BCK1, active compounds read low 0.997 | S. cerevisiae deletion strains, locus YJL134W, strain LCB3, active compounds read low 1.01 | S. cerevisiae deletion strains, locus YJL168C, strain set2, active compounds read low 0.988 | S. cerevisiae deletion strains, locus YJL187C, strain SWE1 (second series), active compounds read low 0.997 | [8] 0.988 | [9] 1.01 | S. cerevisiae deletion strains, locus YKL009W, strain mrt4, active compounds read low 1 | S. cerevisiae deletion strains, locus YKL068W, active compounds read low 0.989 | S. cerevisiae deletion strains, locus YKL085W, strain MDH1 (second series), active compounds read low 0.986 | S. cerevisiae deletion strains, locus YKL085W, strain MDH1, active compounds read low 0.986 | S. cerevisiae deletion strains, locus YKL190W, strain CNB1, active compounds read low 1 | S. cerevisiae deletion strains, locus YKR001C, strain vps1, active compounds read low 0.996 | [10] 0.95 | S. cerevisiae deletion strains, locus YLR058C, strain SHM2, active compounds read low 0.999 | S. cerevisiae deletion strains, locus YLR102C, strain apc9, active compounds read low 0.998 | [11] 0.946 | S. cerevisiae deletion strains, locus YLR268W, strain sec22, active compounds read low 0.99 | S. cerevisiae deletion strains, locus YLR330W, strain CHS5, active compounds read low 1 | S. cerevisiae deletion strains, locus YLR342W, strain FKS1 (second series), active compounds read low 1.05 | S. cerevisiae deletion strains, locus YLR371W, strain rom2, active compounds read low 0.993 | S. cerevisiae deletion strains, locus YLR418C, strain cdc73, active compounds read low 0.947 | S. cerevisiae deletion strains, locus YML016C, strain PPZ1, active compounds read low 1.01 | S. cerevisiae deletion strains, locus YML032C, strain rad52, active compounds read low 0.994 | S. cerevisiae deletion strains, locus YML124C, strain tub3, active compounds read low 0.985 | S. cerevisiae deletion strains, locus YMR078C, strain ctf18, active compounds read low 0.989 | S. cerevisiae deletion strains, locus YMR223W, strain ubp8, active compounds read low 0.99 | [12] 1.01 | [13] 0.86 | S. cerevisiae deletion strains, locus YNL067W, strain RPL9B, active compounds read low 0.994 | [14] 0.995 | [15] 0.996 | S. cerevisiae deletion strains, locus YNL233W, strain BNI4, active compounds read low 0.996 | S. cerevisiae deletion strains, locus YNL250W, strain rad50, active compounds read low 0.982 | S. cerevisiae deletion strains, locus YNL271C, strain bni1, active compounds read low 0.997 | S. cerevisiae deletion strains, locus YNL298W, strain CLA4, active compounds read low 0.991 | S. cerevisiae deletion strains, locus YNL307C, strain MCK1, active compounds read low 0.973 | [16] 1 | S. cerevisiae deletion strains, locus YNR052C, strain pop2, active compounds read low 0.993 | [17] 0.963 | S. cerevisiae deletion strains, locus YOL012C, strain htz1 1.39 | S. cerevisiae deletion strains, locus YOL147C, strain pex11, active compounds read low 0.984 | S. cerevisiae deletion strains, locus YOR061W, strain CKA2, active compounds read low 1 | S. cerevisiae deletion strains, locus YOR069W, strain VPS5, active compounds read low 1 | S. cerevisiae deletion strains, locus YOR136W, strain idh2, active compounds read low 0.986 | S. cerevisiae deletion strains, locus YOR144C, strain elg1, active compounds read low 0.986 | S. cerevisiae deletion strains, locus YOR184W, strain ser1, active compounds read low 0.992 | S. cerevisiae deletion strains, locus YOR316C, strain cot1, active compounds read low 0.994 | [18] 0.999 | [19] 0.999 | S. cerevisiae deletion strains, locus YPR119W, strain clb2, active compounds read low 0.982 | S. cerevisiae deletion strains, locus YPR141C, strain kar3, active compounds read low 0.997 | S. cerevisiae deletion strains, locus YPR163C, strain tif3, active compounds read low 0.985 | S. cerevisiae deletion strains, locus YPR167C, strain met16, active compounds read low 0.992 | S. cerevisiae deletion strains, strain wtn01, active compounds read low 0.983 | S. cerevisiae strains, strain wild type, active compounds read low 0.999

OC1(c2ccc(F)cc2)Cc2ccccc2C2=NCCN21 (stereo unspecified)
inactive: [1] 0.99 | [2] 0.987 | [3] 0.997 | [4] 0.932 | [5] 0.993 | [6] 0.98 | [7] 0.903 | S. cerevisiae deletion strains, locus YHR087W, strain rtc3, active compounds read low 0.987 | S. cerevisiae deletion strains, locus YJL187C, strain SWE1, active compounds read low 1.01 | [8] 1 | [9] 0.961 | [10] 0.975 | S. cerevisiae deletion strains, locus YLR058C, strain SHM2 (second series), active compounds read low 0.983 | S. cerevisiae deletion strains, locus YLR085C, strain ARP6, active compounds read low 0.954 | [11] 0.968 | S. cerevisiae deletion strains, locus YML094W, strain GIM5, active compounds read low 0.982 | S. cerevisiae deletion strains, locus YMR219W, strain ESC1, active compounds read low 0.998 | [12] 0.894 | [13] 0.925 | [15] 0.985 | S. cerevisiae deletion strains, locus YNL298W, strain CLA4 (second series), active compounds read low 0.986 | [16] 0.992 | S. cerevisiae deletion strains, locus YNR030W, strain Alg12, active compounds read low 0.98 | [17] 0.93 | [18] 0.866 | [19] 0.986 | S. cerevisiae deletion strains, locus YPR135W, strain CTF4, active compounds read low 0.915

Clc1cccc(N2CCNCC2)c1
inactive: S. cerevisiae deletion strains, locus YAL040C, strain CLN3, active compounds read low 0.974 | S. cerevisiae deletion strains, locus YCL061C, strain MRC1 (second series), active compounds read low 0.983 | S. cerevisiae deletion strains, locus YER002W, strain NOP16, active compounds read low 0.981 | [6] 0.996 | [13] 0.991 | [14] 0.981 | [15] 0.985 | S. cerevisiae deletion strains, locus YNL175C, strain NOP13, active compounds read low 0.97 | S. cerevisiae deletion strains, locus YNL197C, strain WHI3, active compounds read low 0.979 | S. cerevisiae deletion strains, locus YNL224C, strain SQS1, active compounds read low 0.984 | [16] 0.996 | S. cerevisiae deletion strains, locus YOR083W, strain WHI5 (second series), active compounds read low 0.962 | [19] 0.982
